From PMC5540273 (PLoS ONE, 2017)

Assays:
Details in all cases: concentration: 1 μM, replicates: in singlicate; n = 1
EIF2AK1 = system: EIF2AK1
EPHA1 = system: EPHA1
EPHA2 = system: EPHA2
EPHA3 = system: EPHA3
EPHA4 = system: EPHA4
EPHA5 = system: EPHA5
EPHA6 = system: EPHA6
EPHA7 = system: EPHA7
EPHA8 = system: EPHA8
EPHB1 = system: EPHB1
EPHB2 = system: EPHB2
EPHB3 = system: EPHB3
EPHB4 = system: EPHB4
EPHB6 = system: EPHB6
ERBB2 = system: ERBB2
ERBB3 = system: ERBB3
ERBB4 = system: ERBB4
ERK1 = system: T1, ERK1
T1 construct: gene MAPK3

ERK2 = system: T2, ERK2
T2 construct: gene MAPK1

ERK3 = system: T3, ERK3
T3 construct: gene MAPK6
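Further: KINOMEscan kinase panel screen.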

SMILES | %Inh (EIF2AK1) [%] | %Inh (EPHA1) [%] | %Inh (EPHA2) [%] | %Inh (EPHA3) [%] | %Inh (EPHA4) [%] | %Inh (EPHA5) [%] | %Inh (EPHA6) [%] | %Inh (EPHA7) [%] | %Inh (EPHA8) [%] | %Inh (EPHB1) [%] | %Inh (EPHB2) [%] | %Inh (EPHB3) [%] | %Inh (EPHB4) [%] | %Inh (EPHB6) [%] | %Inh (ERBB2) [%] | %Inh (ERBB3) [%] | %Inh (ERBB4) [%] | %Inh (ERK1) [%] | %Inh (ERK2) [%] | %Inh (ERK3) [%]
CS(=O)(=O)CCNCc1ccc(-c2ccc3ncnc(Nc4ccc(OCc5ccccc5)c(Cl)c4)c3c2)o1.Cl [GW574783] | 0 | 3 | 1 | 0 | 13 | 0 | 15 | 0 | 8 | 3 | 0 | 18 | 8 | 28 | 100 | 69 | 90.8 | 4 | 0 | 0
O=C(Nc1ccccc1)Nc1ccc(Oc2ccc3nccn3n2)cc1 | 0 | 31 | 25 | 0 | 0 | 0 | 0 | 3 | 23 | 13 | 0 | 7 | 7 | 0 | 24 | 0 | 0 | 0 | 0 | 0
NC(=O)c1sc(-n2cnc3ccccc32)cc1OCc1ccccc1F [GSK1024306] | 0 | 2 | 0 | 5 | 0 | 0 | 0 | 0 | 19 | 0 | 0 | 1 | 0 | 8 | 47 | 18 | 25 | 0 | 0 | 0
CCCc1ccc(S(=O)(=O)NC2CCN(c3ccnc(Nc4ccc(OC)cc4)n3)C2)cc1 (centres unmarked) [GSK1379737] | 0 | 15 | 0 | 0 | 0 | 0 | 12 | 0 | 7 | 0 | 10 | 5 | 7 | 31 | 36 | 0 | 24 | 0 | 0 | 79
